Reference: ChEMBL document CHEMBL1157539, “Thousands of chemical starting points for antimalarial lead identification” (Nature, 2010)
Several values for one entry are separate records, joined by “and”; a condition that tells them apart may be missing. Identical values can stand only once.

Assays:
Format in all cases: functional
[1] = tested on: Plasmodium falciparum; assay: GSK_TCMDC: Inhibition of Plasmodium falciparum 3D7 in whole red blood cells, using parasite LDH activity as an index of growth. Test compounds present at 2uM
[2] = tested on: Plasmodium falciparum; assay: GSK_TCMDC: Inhibition of Plasmodium falciparum Dd2 in whole red blood cells, using parasite LDH activity as an index of growth. Test compounds present at 2uM
[3] = tested on: HepG2; assay: GSK_TCMDC: Percent inhibition of human HepG2 cell line. Test compounds present at 10uM.

SMILES | Inhibition [1] | Inhibition [2] | Inhibition [3]
CN1CCC(N(C)c2nccc(N3CCN(Cc4cncn4Cc4ccccc4)CC3)n2)CC1 | 100% | 100% | 15%
CS(=O)(=O)Nc1ccc2[nH]cc(C3CC4CCC(C3)N4CC3CCC(NC(=O)/C=C/c4ccc(Cl)c(Cl)c4)CC3)c2c1 (stereo not drawn) | 100% | 50% | 3%
CC[C@H]1CN2CC[C@@H]1C[C@H]2[C@H](O)c1cc(-c2ccc(Cl)c(Cl)c2)nc2ccc(O)cc12 | 98% | 99% | 0%
Cc1[nH]c2ccccc2c1C1CCN(CC2CCC(NC(=O)/C=C/c3ccc(Cl)c(Cl)c3)CC2)CC1 (stereo not drawn) | 100% | 93% | 15%
CC1(C)CCCN(C(=O)Cc2ccc3c(c2)CCCC3)C1CN1CC=CC1.Cl (stereo not drawn) | 98% | 1% | 0%
CCCCCCCc1cc(O)c2c(c1)OC(C)(C)c1ccncc1-2.Cl | 95% | 52% | 0%
O=C(/C=C/c1c(Cl)cccc1Cl)NC1CCC(CN2CCC(c3c[nH]c4ccccc34)CC2)CC1 (stereo not drawn) | 93% and 100% | 21% and 42% | 54% and 39%
O=C(NCCC1CCN(CCc2c[nH]c3ccccc23)CC1)Nc1ccc(Cl)c(Cl)c1 | 100% | 5% | 18%
O=C(/C=C/c1ccc(Cl)c(Cl)c1)N1CCC(CN2CCC(c3c[nH]c4ccc(NS(=O)(=O)c5cccs5)cc34)CC2)CC1 | 100% | 100% | 17%
Cc1ccc(CC(C)NCC(O)c2cccc(C#N)c2)cc1 (stereo not drawn) | 94% | 86% | 2%
CCCc1cc(O)c2c3c(c(=O)oc2c1)CN(C)CC3 | 98% | 50% | 12%
Cc1[nH]c2cc(F)ccc2c1C1=CCN(CCCCC2(C)C(=O)Nc3c(F)cccc32)CC1 (stereo not drawn) | 96% | 89% | 15%
COc1cc(NC(=O)c2nn(CCCN3CCC4(CC3)C(=O)NCN4c3ccccc3)cc2-c2ccc(Cl)c(Cl)c2)cc(OC)c1OC | 97% | 75% | 0%
COc1ccc(C=CC(=O)N2CCC(CN3CCC(c4c[nH]c5ccccc45)CC3)CC2)cc1OC | 94% | 4% | 20%
CCOc1ccc(CN(CCc2ccc3c(c2)OCO3)Cc2cc(OC)ccc2O)cc1.O=C(O)C(=O)O | 96% | 88% | 3%
O=C(NC1CCC(CN2CCC(c3c[nH]c4ccccc34)CC2)CC1)C1(O)c2ccccc2-c2ccccc21 (stereo not drawn) | 85% | 46% | 22%
O=C1COc2ccccc2N1CCN1CCC(NCc2ccc(-c3cccs3)cc2)CC1 | 87% | 18% | 37%
CCCCCCC(C)c1cc(O)c2c(c1)OC(C)(C)c1ccncc1-2.Cl (stereo not drawn) | 100% | 61% | 0%
O=C(CCCCCc1ccccc1)NC1CCC(CN2CCC(c3c[nH]c4ccccc34)CC2)CC1 (stereo not drawn) | 86% | 5% | 34%
COC(C(=O)OCCC1CCCN1C)(c1ccccc1)C1CCCCC1 (stereo not drawn) | 100% | 5% | 3%
Cc1ccc2c(C3=CCN(CCCCC4(C)C(=O)Nc5ccccc54)CC3)c(C)[nH]c2c1 (stereo not drawn) | 95% | 91% | 9%
CC[C@H]1CN2CC[C@@H]1C[C@H]2[C@H](O)c1cc(N2CCC(C)CC2)nc2ccc(OC)cc12 | 99% | 98% | 16%
CCCCc1ccc2[nH]cc(C3=CCN(C)CC3)c2c1Br | 94% | 94% | 37%
CC(C)CNCc1ccc(-c2ccc(CN(C(=O)NC3CCCCC3)C3CCN(Cc4ccccc4)CC3)cc2)cc1.O=C(O)C(F)(F)F | 100% | 88% | 39%
COc1ccc(N(c2nc(-c3cc(Cl)ccc3Cl)cs2)C2CCNCC2)cc1.O=C(O)C(F)(F)F | 91% | 4% | 17%
O=C(C=Cc1cccc(Cl)c1Cl)NC1CCC(CN2CCC(c3c[nH]c4ccccc34)CC2)CC1 (stereo not drawn) | 83% and 100% |  | 40% and 33%
COc1ccc(OC)c(C(O)CNC(C)C)c1.Cl (stereo not drawn) | 96% | 0% | 3%
COc1cc(C=CC(=O)NC2CCC(CN3CCC(c4c[nH]c5ccccc45)CC3)CC2)cc(OC)c1 (stereo not drawn) | 100% | 90% | 38%
